Measurements reported in PubChem BioAssay (NCI).
Compounds without any hit were thinned out: in the full panel of roughly 79,000, 15% have a hit. Values without a mark were called inactive. Active and inactive are the calls of the source. No stated cut-off is given here; in the data, active means growth inhibition above about 70%; inactive means the rest.

Experiment: NCI Yeast Anticancer Drug Screen. Data for the mgt1 strain (AID 153)
Settings: S. cerevisiae mgt1 mutant growth inhibition, hits give high values
Protocol: Growth inhibition of yeast strains with defined genetic alterations is measured as a screen for potential anti-cancer activity. Selected strains with alterations in DNA damage repair or cell cycle control were exposed to compounds and growth inhibition was measured relative to vehicle treated controls. The strain used in this assay is mgt1

Structure (SMILES)	growth inhibition (at 1.2 µM)	growth inhibition (at 3.7 µM)	growth inhibition (at 11.0 µM)	growth inhibition (at 33.0 µM)	growth inhibition (at 100.0 µM)
NCCNc1ccc(NCCN)c2c1C(=O)c1c(O)ccc(O)c1C2=O	-30%	-21%	-9%	86% (active)	66%
OC1(c2ccccc2)CSC2=Nc3ccccc3C3CCN1N23 (stereo not given)	-45%	-43%	-38%	57%	94% (active)
COc1cc2c(c(OC)c1OC)-c1c(cc3c(c1OC)OCO3)CC(C)C(C)(O)C2OC(=O)c1ccccc1 (stereo not given)	-5%	-9%	-14%	-17%	70% (active)
CSC(=S)Nc1cc(C)ccn1	-34%	-27%	37%	23%	76% (active)
C/C(=N/NC(=S)N1CCCCCC1)c1cccc(/C(C)=N\NC(=S)N2CCCCCC2)n1	23%	35%	52%	80% (active)	69%
c1ccc2c(c1)c1ncccc1c1nccnc21	-2%	0%	-2%	-2%	-2%
Cc1ccc2[nH]c3c(C)c4cc[n+](C)cc4c(C)c3c2c1	-18%	-15%	-23%	47%	94% (active)
Cc1ccc(S/N=C\c2ccccc2O)cc1	2%	-1%	1%	7%	-1%
